In the library only some 6.4% were active in any assay of this set; here they are far more common.
KinaseGlo FLuc – Counterscreen for Luciferase (Kinase-Glo TM) Inhibition | Luciferin 4-monooxygenase (Photuris pensylvanica), Q27757 | Kinase-Glo luciferase, ATP luminescence, 8 min | Potency, µM (titrated, usually from 38.3 µM), most hits filed as inhibitors | hit rate 0.28% among 200,000 | AID 1379, 2008; further: nearly all actives have a fitted effect of over 60% in size
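Recombinant Kinase-Glo luciferase, 10 uM ATP (linear range), luciferin; imidazole pH 7.2 / KCl / MgCl2 / Tween / BSA buffer; 8 min RT; luminescence.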
VP16 counter – VP16 counterscreen qHTS for inhibitors of ROR gamma transcriptional activity | Drosophila S2 Gal4-VP16 UAS-luciferase, luminescence, 20 h | Potency, µM (highest dose often 53.6 µM), actives largely listed as inhibitors | hit rate 3.5% among 310,000;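 further: Gal4-VP16 expression switched on by copper sulfate through the metallothionein promoter; nearly all actives have a fitted effect of over 50% in size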
RORg inh – qHTS for inhibitors of ROR gamma transcriptional activity. Drosophila S2 Gal4-RORgamma UAS-luciferase reporter, 20 h. hit rate 5.4% among 310,000. Potency, µM (top dose mostly 53.6 µM), most hits filed as inhibitors. Nuclear receptor ROR-gamma (Mus musculus), P51450; further: nearly all actives have a fitted effect of over 60% in size
Target sequence (P51450 whole entry, looked up, the tested form may be a part): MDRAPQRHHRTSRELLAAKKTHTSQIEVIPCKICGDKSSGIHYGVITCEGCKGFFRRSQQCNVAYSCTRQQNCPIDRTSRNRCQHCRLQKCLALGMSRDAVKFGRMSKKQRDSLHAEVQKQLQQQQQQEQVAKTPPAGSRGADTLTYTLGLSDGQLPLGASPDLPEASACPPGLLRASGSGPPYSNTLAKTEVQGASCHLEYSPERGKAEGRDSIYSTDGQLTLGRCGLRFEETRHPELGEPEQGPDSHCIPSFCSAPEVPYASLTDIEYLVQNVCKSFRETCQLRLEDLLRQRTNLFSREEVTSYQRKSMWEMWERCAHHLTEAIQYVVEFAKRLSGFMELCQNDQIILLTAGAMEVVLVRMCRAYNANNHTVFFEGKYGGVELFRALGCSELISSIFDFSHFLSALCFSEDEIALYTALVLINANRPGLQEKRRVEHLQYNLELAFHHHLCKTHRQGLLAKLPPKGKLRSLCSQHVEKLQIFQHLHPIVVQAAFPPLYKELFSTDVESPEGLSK
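In this cell-based reporter format, copper sulfate (700 uM final) drives Gal4–ROR gamma fusion expression from a metallothionein promoter in Drosophila Schneider cells; compounds preincubated 1 hr, reporter read after 20 hr at ambient temperature.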
Numbers stand for hits; 0 = inactive; ? = inconclusive; - = no result shown; [ ] = dose if it differs, or a comment. The call rests on the fitted dose curve; in most records, active means well fitted curve in the direction sought with a large enough effect; inconclusive means small, poorly fitted or top-dose-only effect, or another doubt; inactive means no such curve, though single readings can be large; an effect the other way counts as inactive or inconclusive.

SMILES | KinaseGlo FLuc | VP16 counter | RORg inh
COc1ccc(CNC(=S)N/N=C/c2ccc(OC)c(OC)c2)cc1 | 0 | ? | 11µM
COc1ccccc1CNc1ncncc1-c1ccc(N(C)C)cc1 | 0 | 0 | 22µM
C=CCn1c(N)c(C(=O)NCC2CCCO2)c2nc3ccccc3nc21 (stereo not drawn) | - | ? | 13µM
COc1ccccc1NC(=S)N/N=C/c1ccc(O)cc1 | 0 | 7.1µM | 4µM
CCCCn1c(NCc2ccccc2O)nc2ccccc21 | 0 | 0 | ?
CNC(=S)N/N=C/c1ccc2c(c1)OCCO2 | 0 | 0.63µM | ?
Fc1ccc(NC(=S)N2CCn3cccc3C2c2cccnc2)cc1 (stereo not drawn) | 0 | 0 | 0
C=CCn1c(-c2cccc(OC)c2)n[nH]c1=S | 0 | ? | 7.1µM
N=c1c2c(-c3ccccc3)c(-c3ccccc3)n(Cc3ccccc3)c2ncn1CCCn1ccnc1 | 0 | 10µM | 10µM
CC(CN(C)C)CN1c2ccccc2Sc2ccc(C(F)(F)F)cc21 (stereo not drawn) | - | 0 | 0
COc1ccccc1-c1ccc2ncnc(NC3CCNCC3)c2c1 | - | 0 | 0
Cc1ccccc1OCC(=O)Nc1ccccc1NC(=O)c1ccco1 | - | 0 | 0
CC(C)Cn1c(S(=O)(=O)O)nc2ccccc21 | - | ? | 0
C=CCn1c(-c2cc(Cl)ccc2OC)n[nH]c1=S | 0 | 18µM | 11µM
CCOc1cc(/C=N/Nc2ncnc(Cl)c2N)ccc1O | 0 | ? | 20µM
COc1cccc(Nc2ncc3nc(C)c(=O)n(CCC#N)c3n2)c1 | 0 | 0 | 0
S=C(NCc1ccc(Cl)cc1)Nc1ccccc1Cl | 0 | ? | 13µM
CCN1CCN(C(=S)Nc2cccc(C(F)(F)F)c2)CC1 | 0 | ? | 0
CC(=O)C1(C)CC2(CC(C)(C)OC2=O)C(=O)O1 (stereo not drawn) | 0 | 0 | 0
NCC[C@H](O)C(=O)N[C@H]1C[C@@H](N)[C@@H](O[C@H]2O[C@@H](CN)[C@@H](O)[C@@H](O)[C@@H]2O)[C@@H](O)[C@@H]1O[C@H]1O[C@@H](CO)[C@@H](O)[C@@H](N)[C@@H]1O | 0 | 0 | 0
COc1cccc(/C=N/NC(=O)CSc2cccc3cccnc23)c1 | - | ? | 8.9µM
Cc1ccccc1/C=N\NC(=O)c1ccccc1-n1cccc1 | 0 | 0 | 0
CN(C)S(=O)(=O)c1ccc(Nc2nc(C3CC3)nc3c2nnn3Cc2ccccc2Cl)cc1 | 0 | 4µM | 0
Sc1ccc2ccccc2c1CNCc1ccccc1 | 0[7.66 µM] | - | -
CCOc1ccc(-n2cc(-c3ccccc3)c3c(=O)[nH]cnc32)cc1 | 0 | 0 | 0
SMILES | KinaseGlo FLuc | VP16 counter | RORg inh
O=c1c2ccccc2sn1-c1ccc(S(=O)(=O)N2CCCC2)cc1 | 0 | 0 | 0
CC(=O)N1N=C(c2ccco2)CC1c1ccco1 (stereo not drawn) | - | 0 | ?
CNC(=O)NC(=O)COC(=O)/C=C/c1cccc(Br)c1 | 0 | 0 | 0
CCOc1ccc(Br)cc1S(=O)(=O)Nc1cccnc1 | - | 0 | 0
CCCn1c(-c2ccc(F)cc2)nc2c(N3CCN(CCC(=O)OCC)CC3)nc(C)nc21 | 0 | 0 | 0
O=S(=O)(CC(CN1CCCC1)N1CCCC1)c1ccc2ccccc2c1 (stereo not drawn) | 0 | 11.2µM | ?
COCC(=O)N1CCC2(CCCN(C(=O)Nc3ccc(OC)cc3)C2)CC1 | 0 | 0 | 0
Cc1cc(N2CCN(c3ccccc3)CC2)nc(-c2ccccc2O)n1 | 0 | 0 | 0
CCNC(=S)N/N=C/c1cn(Cc2ccc(F)cc2)c2ccccc12 | 0 | 1.78µM | 1.12µM
CCOc1ccc(NC(=O)CSc2nnnn2C2CCCC2)cc1 | - | 0 | 0
C=CCN1C(=O)N/C(=C/c2ccc(C)o2)C1=O | 0 | 5µM | 5.6µM
Cc1ccc(-c2nc(CSCC(=O)Nc3cc(C)on3)c(C)o2)cc1 | 0 | 6.3µM | ?
CC(C)(C)n1nnnc1C(c1cccs1)N1CCN(c2ccccc2)CC1 (stereo not drawn) | 0 | 0 | 0
COc1cc(Cl)ccc1NC(=S)N(CCCN1CCOCC1)Cc1cn(C)c2ccccc12 | 0 | ? | 11µM
O=C(c1cccnc1)N1CCN(c2ccc3ccccc3n2)CC1 | 0 | 0 | 0
C=CC(=O)CC | - | 0 | 0
COc1ccc(/C=C/C(=O)c2cc(F)ccc2OC(=O)c2ccccc2OC)cc1OC | 0 | ? | 0
COC(=O)/C(C)=C/CC12OC(C)(C)C3CC(C=C4C(=O)c5cc6c(c(CCC(C)(C)Cl)c5OC431)OC1(C)CCC(=C(C)C)C6C1)C2=O (stereo not drawn) | 0 | 0 | 0
Cc1cccc(NC2=C(NC(=O)c3ccccc3)C(=O)c3ccccc3C2=O)c1 | 0 | ? | ?
O=C(CC1(CC2=NS(=O)(=O)c3ccccc3N2)CCCC1)NCCc1ccccc1 | - | 0 | 0
Clc1ccc(-c2nnnn2-c2ccc(Cl)cc2)cc1 | - | 0 | 0
COCC(=O)Nc1nc2n(n1)C(c1ccc(OC)cc1)CC(c1ccc(OC)cc1)N2 (stereo not drawn) | 0 | 0 | 0
NC(=O)c1nn(-c2ccccc2)nc1NC(=O)Cn1nnc(-c2ccccc2)n1 | 0 | ? | 0
COc1ccc(/C=N/OCC(=O)NC(c2ccccc2)c2ccccc2)cc1OC | 0 | 1.6µM | ?
CC(C)(C)S(=O)(=O)c1cnc2c(-c3ccc(F)cc3)cnn2c1N | 0 | 0 | 4.5µM
SMILES | KinaseGlo FLuc | VP16 counter | RORg inh
Cc1nc2cnc(N3CCOCC3)nc2n(CCc2ccccc2)c1=O | - | 0 | 0
COc1cccc(-c2nc(CS(=O)CC(=O)NC3CCCCC3)c(C)o2)c1 (stereo not drawn) | - | 0 | 0
Fc1cc(F)cc(NC(=S)Nc2ccccc2N2CCOCC2)c1 | 0 | 0[10 µM] | 13µM
COc1ccc(NC(=O)N2CC3(CCN(C(=O)c4cccc(F)c4)CC3)C2)cc1 | 0 | 0 | 0
COc1ccc(C2CC(c3ccccc3)Nc3nc(NC(=O)c4ccco4)nn32)cc1 (stereo not drawn) | 0 | 7.1µM | 6.3µM
COc1ccc(Cl)cc1NC(=O)C(OC)c1ccccc1 (stereo not drawn) | 0 | 0 | 0
CC(=O)Nc1ccc2nc(NC(=O)c3ccc([N+](=O)[O-])o3)sc2c1 | - | 10µM | ?
Cc1sc(NC(=S)Nc2ccc(F)cc2)c(C(N)=O)c1C | 0 | 11µM | 8.9µM
COc1ccc(C(=O)CC(=O)C(=O)Nc2ccc(OC)c(Cl)c2)cc1 | - | 0 | 0
CCOC(=O)/C(=N\Nc1ccc(Br)cc1)N1CC(C)OC(C)C1 (stereo not drawn) | - | 0 | 0
Cc1ccccc1OCC(=O)O/N=C(\N)Cc1cccs1 | 0 | 0 | 0
CCOC(=O)c1cc(-c2csc(Nc3c(C)cc(C)cc3C)n2)on1 | - | 0 | 0
COc1ccc(OCc2nnc(SCC(=O)Nc3ccc(C)cc3)o2)cc1 | - | 0 | 0
COc1cc(C(=O)Nc2ccccc2N2CCCCC2)cc(OC)c1OC | - | 0 | 0
O=C(c1ccc(Br)cc1)N1CCCc2ccccc21 | - | 0 | 0
Cc1cc(C(F)(F)F)nc(Nc2nc(C)c3ccccc3n2)n1 | 0 | ? | 6.3µM
CCc1cc(=O)oc2c(C)c(OCC(=O)NCC3CCC(C(=O)O)CC3)ccc12 (stereo not drawn) | - | 0 | 0
O=C(Nc1cccnc1)NC1CCCCC1 | 0 | 0 | 0
O=C(CCN1C(=O)c2ccccc2C1=O)Oc1ccc2ccccc2c1 | 0 | 0 | 0
Cc1ccccc1CS(=O)(=O)c1nnc([C@H](Cc2ccccc2)NC(=O)OC(C)(C)C)o1 | 0 | 3.2µM | 0
Cc1ccc(C(=O)Nc2ccc(S(=O)(=O)N3CCOCC3)cc2)cc1C | - | 0 | 0
S=c1[nH]nc(CNc2ccc(Cl)cc2)n1Cc1ccccc1 | 0 | 0 | 3.55µM

High-throughput results as filed in PubChem BioAssay.
